# Reference: PubChem BioAssay (Tox21)
# A number with no mark means an inactive call. Results filed as inconclusive are left out. Entries that show only a call come without a potency. Calls of active or inactive are those of the source. Unless noted, the call rests on the fitted dose curve.
# What was measured:
# [1] = molecular target: Estrogen receptor beta (Homo sapiens) (UniProt Q92731); experiment: qHTS assay to identify small molecule agonists of the estrogen receptor beta (ER-beta) signaling pathway (AID 1259377; active means well fitted activation curve with a large enough effect in the signal ratio in the repeat runs, not every such curve was filed as active; the % refers to the signal ratio)
# Sequence of Estrogen receptor beta (Homo sapiens) (Q92731 whole entry, looked up): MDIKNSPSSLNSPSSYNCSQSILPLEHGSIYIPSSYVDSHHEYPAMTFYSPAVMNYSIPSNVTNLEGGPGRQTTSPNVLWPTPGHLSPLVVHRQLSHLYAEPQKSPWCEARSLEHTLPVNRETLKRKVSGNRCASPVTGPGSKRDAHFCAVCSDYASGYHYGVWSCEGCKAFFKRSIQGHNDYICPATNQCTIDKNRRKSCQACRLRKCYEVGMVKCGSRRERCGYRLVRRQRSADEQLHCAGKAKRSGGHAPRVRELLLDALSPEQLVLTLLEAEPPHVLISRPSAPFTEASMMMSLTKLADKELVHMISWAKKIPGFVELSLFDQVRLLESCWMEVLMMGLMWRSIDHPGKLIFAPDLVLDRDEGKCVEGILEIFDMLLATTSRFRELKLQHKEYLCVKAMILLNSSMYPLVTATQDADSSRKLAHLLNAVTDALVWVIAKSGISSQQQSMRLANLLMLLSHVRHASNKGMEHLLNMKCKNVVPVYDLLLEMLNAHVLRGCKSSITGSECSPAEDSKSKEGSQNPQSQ
# Outline: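 qHTS in ER-beta-UAS-bla HEK293T cells: 6 hr settling, then 16 hr compound at 37C, then LiveBLAzer substrate 2 h at RT before fluorescence reading.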
# [2] = molecular target: Estrogen receptor beta (Homo sapiens) (UniProt Q92731); experiment: qHTS assay to identify small molecule antagonists of the estrogen receptor beta (ER-beta) signaling pathway (AID 1259378; active means well fitted inhibition curve with a large enough effect in the signal ratio in the repeat runs, not every such curve was filed as active; the % refers to the signal ratio)
# Outline: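 ER-beta-UAS-bla HEK293T cells in 2% charcoal-stripped FBS medium treated with compound plus 1nM final 17-beta-estradiol for 16 hr at 37C. Beta-lactamase reporter read by FRET substrate fluorescence after 2 hours at room temperature.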
# [3] = qHTS assay to identify small molecule agonists of the androgen receptor (AR) signaling pathway in the presence of an antagonist - cell viability counter screen (AID 1259379; active means well fitted curve in the direction sought with a large enough effect in the repeat runs; an effect the other way counts as inactive or inconclusive;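 further: MDA-kb2 human breast cancer cells carrying an MMTV luciferase reporter; series mostly up to about 92 µM; nearly all actives have a fitted effect of over 25% in size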)
# Outline: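 In MDA-kb2 cells (human breast carcinoma, MMTV-luciferase), compounds at 15 concentrations plus 3.0uM nilutamide; 16 hr, 37C, 0% CO2; CellTiter-Fluor fluorescence read for viability.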
# [4] = qHTS assay to identify small molecule agonists of the estrogen receptor beta (ER-beta) signaling pathway - cell viability counter screen (AID 1259380; active means well fitted curve in the direction sought with a large enough effect in the repeat runs; an effect the other way counts as inactive or inconclusive; further: nearly all actives have a fitted effect of over 30% in size)
# Outline: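 Viability of ER-beta-UAS-bla HEK293T cells was determined by CellTiter-Glo luminescence following 16 hr treatment with test compounds at 37C.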
# [5] = qHTS assay to identify small molecule antagonists of the estrogen receptor beta (ER-beta) signaling pathway - cell viability counter screen (AID 1259382; active means well fitted curve in the direction sought with a large enough effect in the repeat runs; an effect the other way counts as inactive or inconclusive; further: series mostly up to about 92 µM; nearly all actives have a fitted effect of over 55% in size)
# Outline: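 Tox21 10K library tested in qHTS format on ER-beta-bla HEK293T cells stimulated with 1nM E2; 16 hr treatment at 37C. Same-well CellTiter-Glo luminescence served as the cell viability measure.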
# [6] = qHTS assay to identify small molecule agonists or antagonists of the thyroid stimulating hormone receptor (TSHR) signaling pathway - wild type cell line counter screen (AID 1259384)
# Outline: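 Wild-type Hek293 cells, 800/well, 18 h at 37C, then compound with Ro20-1724 for 30 min RT. cAMP by HTRF (cAMP-d2/anti-cAMP cryptate), 1 h RT, fluorescence read. 15 concentrations, triplicates.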
# [7] = molecular target: Thyrotropin receptor (Homo sapiens) (UniProt P16473); experiment: qHTS assay to identify small molecule antagonists of the thyroid stimulating hormone receptor (TSHR) signaling pathway (AID 1259385); further: nearly all actives have a fitted effect of over 20% in size
# Sequence of Thyrotropin receptor (Homo sapiens) (P16473 whole entry, looked up): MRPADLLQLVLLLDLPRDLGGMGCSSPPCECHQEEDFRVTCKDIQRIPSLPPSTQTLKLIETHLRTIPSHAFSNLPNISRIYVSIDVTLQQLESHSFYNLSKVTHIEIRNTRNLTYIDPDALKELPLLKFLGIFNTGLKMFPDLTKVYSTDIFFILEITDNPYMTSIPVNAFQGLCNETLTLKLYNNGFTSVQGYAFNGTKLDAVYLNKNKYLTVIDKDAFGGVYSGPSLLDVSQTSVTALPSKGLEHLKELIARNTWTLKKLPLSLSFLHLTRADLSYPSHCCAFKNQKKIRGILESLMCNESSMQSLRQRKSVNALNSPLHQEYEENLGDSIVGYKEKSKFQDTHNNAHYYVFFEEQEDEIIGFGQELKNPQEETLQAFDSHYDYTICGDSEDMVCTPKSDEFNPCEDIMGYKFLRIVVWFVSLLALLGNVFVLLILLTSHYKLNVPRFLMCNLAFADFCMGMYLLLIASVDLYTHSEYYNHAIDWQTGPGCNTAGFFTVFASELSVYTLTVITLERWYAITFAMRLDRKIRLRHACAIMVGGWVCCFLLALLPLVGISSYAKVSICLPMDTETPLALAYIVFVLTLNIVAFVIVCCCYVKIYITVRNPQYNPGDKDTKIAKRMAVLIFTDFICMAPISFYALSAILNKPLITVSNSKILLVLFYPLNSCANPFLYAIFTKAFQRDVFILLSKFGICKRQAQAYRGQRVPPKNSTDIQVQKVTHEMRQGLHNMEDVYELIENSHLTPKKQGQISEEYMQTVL
# Outline: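 TSHR-HEK293 cells (800/well) plated 18 h, then compounds with Ro20-1724 and TSH at 1.5 ng/mL final, 30 min at room temperature. cAMP quantified by HTRF (cAMP-d2/anti-cAMP-cryptate, 1 h); 15 concentrations in triplicate.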
# [8] = qHTS assay to identify small molecule agonists of the estrogen receptor alpha (ER-alpha) signaling pathway in the presence of an antagonist - cell viability counter screen (AID 1259386; active means well fitted curve in the direction sought with a large enough effect in the repeat runs; an effect the other way counts as inactive or inconclusive;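 further: series mostly up to about 92 µM; cells exposed to compounds for 22 h at 37 °C before the viability read; nearly all actives have a fitted effect of over 30% in size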)
# Outline: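 Fluorescent CellTiter-Fluor viability signal from VM7Luc4E2 cells, with the reagent added during the final hour of a 22hr compound exposure at 37C in the presence of 10.0nM ICI-182,780.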
# [9] = molecular target: Progesterone receptor (Homo sapiens) (UniProt P06401); experiment: qHTS assay to identify small molecule agonists of the progesterone receptor (PR) signaling pathway (AID 1346784); further: nearly all actives have a fitted effect of over 30% in size
# Sequence of Progesterone receptor (Homo sapiens) (P06401 whole entry, looked up): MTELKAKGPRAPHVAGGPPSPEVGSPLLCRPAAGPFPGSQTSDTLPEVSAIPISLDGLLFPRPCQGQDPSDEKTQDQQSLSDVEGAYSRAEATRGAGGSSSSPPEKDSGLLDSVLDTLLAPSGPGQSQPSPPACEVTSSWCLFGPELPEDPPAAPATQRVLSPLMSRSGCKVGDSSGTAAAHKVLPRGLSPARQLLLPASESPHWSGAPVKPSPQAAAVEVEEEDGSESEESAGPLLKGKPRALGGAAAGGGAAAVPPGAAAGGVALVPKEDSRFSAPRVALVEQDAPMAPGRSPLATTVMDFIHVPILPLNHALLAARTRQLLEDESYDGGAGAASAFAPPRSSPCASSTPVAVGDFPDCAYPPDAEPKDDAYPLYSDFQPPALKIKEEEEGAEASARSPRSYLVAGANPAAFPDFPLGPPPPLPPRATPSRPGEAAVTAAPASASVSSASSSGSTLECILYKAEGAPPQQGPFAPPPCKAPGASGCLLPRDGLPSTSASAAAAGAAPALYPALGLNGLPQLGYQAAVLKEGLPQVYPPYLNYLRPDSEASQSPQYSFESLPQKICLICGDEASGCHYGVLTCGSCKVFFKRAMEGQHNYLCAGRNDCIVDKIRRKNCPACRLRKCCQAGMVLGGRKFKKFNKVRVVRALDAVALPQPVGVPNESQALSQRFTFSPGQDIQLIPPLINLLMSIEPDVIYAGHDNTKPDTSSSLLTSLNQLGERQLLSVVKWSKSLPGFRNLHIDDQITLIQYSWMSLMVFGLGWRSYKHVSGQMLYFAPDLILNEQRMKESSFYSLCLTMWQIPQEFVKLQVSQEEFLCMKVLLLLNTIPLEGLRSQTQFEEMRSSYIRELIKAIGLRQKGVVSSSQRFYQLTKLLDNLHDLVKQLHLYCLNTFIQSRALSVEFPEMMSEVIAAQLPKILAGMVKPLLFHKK
# Outline: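 Fluorescence from LiveBLAzer B/G FRET substrate cleavage (2 hr, RT) reported PR activation in PR-UAS-bla HEK 293T cells treated 16 hr at 37C/5% CO2 with compounds; medium contained 2% charcoal-stripped FBS.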
# [10] = molecular target: Progesterone receptor (Homo sapiens) (UniProt P06401); experiment: qHTS assay to identify small molecule antagonists of the progesterone receptor (PR) signaling pathway (AID 1346795; active means well fitted inhibition curve with a large enough effect in the signal ratio in the repeat runs, not every such curve was filed as active; the % refers to the signal ratio; further: potency means the concentration at half of the fitted maximal effect)
# Outline: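 Fluorescence intensity measured 2 hr after adding beta-lactamase FRET substrate to PR-UAS-bla HEK293T cells that had been co-treated 16 hr with compound and 1 nM R5020 (final concentration) in 2% charcoal-stripped FBS.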
# [11] = qHTS assay to identify small molecule antagonists of the progesterone receptor (PR) signaling pathway - cell viability counter screen (AID 1346798; active means well fitted curve in the direction sought with a large enough effect in the repeat runs; an effect the other way counts as inactive or inconclusive; further: series mostly up to about 92 µM; nearly all actives have a fitted effect of over 50% in size)
# Outline: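 CellTiter-Glo luminescence; PR-UAS-bla HEK293T, 3,000 cells/well; compound + R5020, 16 hr, 37C/5% CO2; 30 min RT before read.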
# [12] = qHTS assay to identify small molecule agonists of the progesterone receptor (PR) signaling pathway - cell viability counter screen (AID 1346799); further: nearly all actives have a fitted effect of over 45% in size
# Outline: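 In parallel with the beta-lactamase readout, cytotoxicity toward PR-UAS-bla HEK293T cells was measured by CellTiter-Glo luminescence following 16 hr compound incubation in 2% charcoal-stripped FBS medium.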
# [13] = qHTS assay to identify small molecule antagonists of the TGF-beta/Smad signaling pathway - cell viability counter screen (AID 1346824; active means well fitted curve in the direction sought with a large enough effect in the repeat runs; an effect the other way counts as inactive or inconclusive; further: nearly all actives have a fitted effect of over 50% in size)
# Outline: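 SBE-bla HEK 293T cells, incubated overnight, then compound plus 0.25 ng/mL TGF-beta1 (stock added) for 5 hr at 37 C. Viability was read in the same wells by CellTiter-Glo luminescence after 30 min at room temperature.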
# [14] = qHTS assay to identify small molecule agonists of the TGF-beta/Smad signaling pathway - cell viability counter screen (AID 1346829; active means well fitted curve in the direction sought with a large enough effect in the repeat runs; an effect the other way counts as inactive or inconclusive; further: top concentration of the series differs between compounds; nearly all actives have a fitted effect of over 45% in size)
# Outline: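 Compound-treated SBE-bla HEK 293T cells (5 hr, 37 C) were assessed for viability with CellTiter-Glo in parallel with the reporter read.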
# [15] = qHTS assay to identify small molecule agonists of the TGF-beta/Smad signaling pathway (AID 1346859; active means well fitted activation curve with a large enough effect in the signal ratio in the repeat runs, not every such curve was filed as active; the % refers to the signal ratio; further: series mostly up to about 77 µM)
# Outline: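 After overnight seeding, SBE-bla HEK 293T cells are dosed with compounds in DMSO and kept 5 hr at 37 C, 5% CO2. LiveBLAzer-type FRET substrate is then applied for 2 hr at room temperature.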
# [16] = molecular target: Thyrotropin-releasing hormone receptor (Homo sapiens) (UniProt P34981); experiment: qHTS assay to identify small molecule antagonists of the thyrotropin-releasing hormone receptor (TRHR) signaling pathway (AID 1346877; active means well fitted inhibition curve with a large enough effect in the repeat runs, not every such curve was filed as active; further: series mostly up to about 51 µM)
# Sequence of Thyrotropin-releasing hormone receptor (Homo sapiens) (P34981 whole entry, looked up): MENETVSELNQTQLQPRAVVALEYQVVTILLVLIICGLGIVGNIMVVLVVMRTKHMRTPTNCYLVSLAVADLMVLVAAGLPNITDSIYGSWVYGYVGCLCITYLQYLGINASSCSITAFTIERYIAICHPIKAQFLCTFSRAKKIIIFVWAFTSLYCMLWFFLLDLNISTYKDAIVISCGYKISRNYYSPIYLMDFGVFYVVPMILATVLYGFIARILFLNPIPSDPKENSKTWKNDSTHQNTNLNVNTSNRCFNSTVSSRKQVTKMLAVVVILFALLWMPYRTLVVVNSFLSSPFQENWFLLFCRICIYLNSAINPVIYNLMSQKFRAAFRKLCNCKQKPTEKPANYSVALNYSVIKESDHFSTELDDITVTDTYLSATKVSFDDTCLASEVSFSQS
# Outline: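 In this cell-based calcium flux format, HEK293 cells expressing TRHR received test compound for 5 min before the agonist TRH (1 nM final). Dye loading lasted 2 h at 37 °C.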
# [17] = molecular target: Thyrotropin-releasing hormone receptor (Homo sapiens) (UniProt P34981); experiment: qHTS assay to identify small molecule agonists of the thyrotropin-releasing hormone receptor (TRHR) signaling pathway (AID 1346891); further: series mostly up to about 58 µM
# Outline: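 Compounds were tested as agonists at 15 concentrations, in triplicate, on TRHR-Hek293 cells; calcium-sensitive dye fluorescence was recorded for 3 min following addition.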
# [18] = molecular target: Estrogen receptor (Homo sapiens) (UniProt P03372); experiment: qHTS assay to identify small molecule agonists of the estrogen receptor alpha (ER-alpha) signaling pathway in the presence of an antagonist (AID 1259383); further: top concentration of the series differs between compounds; nearly all actives have a fitted effect of over 15% in size
# Sequence of Estrogen receptor (Homo sapiens) (P03372 whole entry, looked up): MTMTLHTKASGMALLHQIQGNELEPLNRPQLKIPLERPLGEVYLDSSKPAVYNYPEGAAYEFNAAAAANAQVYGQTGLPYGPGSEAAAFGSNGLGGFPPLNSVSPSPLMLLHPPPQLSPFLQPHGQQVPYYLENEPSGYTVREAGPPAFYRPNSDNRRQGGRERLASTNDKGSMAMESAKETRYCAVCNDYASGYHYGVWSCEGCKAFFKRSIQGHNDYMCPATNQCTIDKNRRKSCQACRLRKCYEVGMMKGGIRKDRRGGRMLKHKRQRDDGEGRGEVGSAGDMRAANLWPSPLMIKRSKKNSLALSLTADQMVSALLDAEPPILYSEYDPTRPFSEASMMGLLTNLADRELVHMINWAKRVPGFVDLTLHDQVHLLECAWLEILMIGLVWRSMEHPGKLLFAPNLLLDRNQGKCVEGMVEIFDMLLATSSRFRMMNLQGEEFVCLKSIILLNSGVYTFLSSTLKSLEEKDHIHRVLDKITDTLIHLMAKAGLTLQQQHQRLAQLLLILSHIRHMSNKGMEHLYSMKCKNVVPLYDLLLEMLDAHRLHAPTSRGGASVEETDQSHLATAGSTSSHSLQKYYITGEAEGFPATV
# Outline: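 In VM7Luc4E2 cells, 4,000 per well, compounds at 15 concentrations were co-incubated 22hr at 37C with 10.0nM final ICI-182,780. Luminescence from the stably transfected 4×ERE-luciferase reporter was recorded 30min after ONE-Glo addition.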
# [19] = molecular target: Androgen receptor (Homo sapiens) (UniProt P10275); experiment: qHTS assay to identify small molecule agonists of the androgen receptor (AR) signaling pathway in the presence of an antagonist (AID 1259381); further: nearly all actives have a fitted effect of over 15% in size
# Sequence of Androgen receptor (Homo sapiens) (P10275 whole entry, looked up): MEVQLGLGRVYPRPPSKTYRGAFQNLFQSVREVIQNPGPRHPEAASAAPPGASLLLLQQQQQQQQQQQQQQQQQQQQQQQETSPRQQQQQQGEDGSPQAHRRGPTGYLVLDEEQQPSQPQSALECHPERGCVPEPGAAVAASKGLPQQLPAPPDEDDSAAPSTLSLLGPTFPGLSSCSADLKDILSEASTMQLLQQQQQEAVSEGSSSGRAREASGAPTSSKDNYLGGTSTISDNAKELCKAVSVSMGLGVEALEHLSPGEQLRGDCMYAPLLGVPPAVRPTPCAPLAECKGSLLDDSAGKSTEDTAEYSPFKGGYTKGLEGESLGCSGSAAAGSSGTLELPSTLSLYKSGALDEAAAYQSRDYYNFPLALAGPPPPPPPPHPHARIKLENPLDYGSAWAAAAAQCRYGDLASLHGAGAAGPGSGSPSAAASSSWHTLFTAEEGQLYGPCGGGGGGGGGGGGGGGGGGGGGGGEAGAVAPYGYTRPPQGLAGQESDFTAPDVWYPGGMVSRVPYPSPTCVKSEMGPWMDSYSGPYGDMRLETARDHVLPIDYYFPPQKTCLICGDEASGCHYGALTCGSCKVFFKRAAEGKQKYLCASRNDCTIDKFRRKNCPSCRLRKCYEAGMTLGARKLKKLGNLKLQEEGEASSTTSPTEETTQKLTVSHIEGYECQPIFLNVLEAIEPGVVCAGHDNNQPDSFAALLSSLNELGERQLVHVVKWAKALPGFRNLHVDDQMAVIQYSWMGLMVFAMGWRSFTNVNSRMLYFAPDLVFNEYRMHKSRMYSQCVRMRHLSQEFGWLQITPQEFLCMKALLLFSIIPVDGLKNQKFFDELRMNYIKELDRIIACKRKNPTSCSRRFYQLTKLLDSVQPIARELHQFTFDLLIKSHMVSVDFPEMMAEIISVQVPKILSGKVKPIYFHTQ
# Outline: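 Here, 15-concentration compound series were pin-transferred onto MDA-kb2 MMTV-luciferase cells already dosed with nilutamide (3.0uM final). After 16hr at 37C, ONE-Glo was added and luminescence read 30min later at room temperature.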
smiles,measurement,setting,value
CCC(C)S (stereo not drawn),activation,[1],0.578% [at 3.32 µM]
same,"activity, negative = inhibition",[2],9.7% [at 3.27 µM]
same,"activity change, negative = cytotoxicity",[3],-0.314% [at 3.27 µM]
same,"activity change, negative = cytotoxicity",[4],4.81% [at 3.32 µM]
same,"activity change, negative = cytotoxicity",[5],6.44% [at 3.27 µM]
same,cAMP activity change,[6],0.879% [at 3.27 µM]
same,"activity change, negative = inhibition",[7],-0.487% [at 3.27 µM]
same,"activity change, negative = cytotoxicity",[8],1.97% [at 3.27 µM]
same,activation,[9],-0.0244% [at 3.27 µM]
same,"activity change, negative = inhibition",[10],8.27% [at 3.27 µM]
same,"activity change, negative = cytotoxicity",[11],-5.62% [at 3.27 µM]
same,"activity change, negative = cytotoxicity",[12],1.88% [at 3.27 µM]
same,"viability change, negative = cytotoxic",[13],-5.42% [at 2.72 µM]
same,"activity change, negative = cytotoxicity",[14],8.43% [at 2.72 µM]
same,activation,[15],-0.527% [at 2.72 µM]
same,"activity, negative = inhibition",[16],-1.08% [at 1.81 µM]
same,activation,[17],0.209% [at 2.04 µM]
CCN1CCC[C@H]1CNC(=O)c1c(O)c(Cl)cc(Cl)c1OC,outcome,[1],inactive
same,outcome,[2],inactive
same,Potency,[3],inactive
same,Potency,[4],inactive
same,Potency,[5],inactive
same,Potency,[18],inactive
same,outcome,[6],inactive
same,Potency,[7],inactive
same,Potency,[8],inactive
same,Potency,[9],inactive
same,Potency,[10],inactive
same,Potency,[12],inactive
same,Potency,[13],inactive
same,outcome,[14],inactive
same,outcome,[15],inactive
same,outcome,[16],inactive
same,outcome,[17],inactive
O=C(O)Cc1ccc(CCNS(=O)(=O)c2ccc(Cl)cc2)cc1,outcome,[1],inactive
same,outcome,[2],inactive
same,Potency,[3],inactive
same,Potency,[4],inactive
same,Potency,[5],inactive
same,Potency,[18],inactive
same,outcome,[6],inactive
same,Potency,[7],inactive
same,Potency,[8],inactive
same,Potency,[9],inactive
same,Potency,[10],inactive
same,Potency,[11],inactive
same,Potency,[12],inactive
same,Potency,[13],inactive
same,outcome,[15],inactive
same,outcome,[16],inactive
same,outcome,[17],inactive
COC(=O)C1=C(C)NC(C)=C(C(=O)OC)C1c1ccccc1[N+](=O)[O-],outcome,[1],inactive
same,outcome,[2],inactive
same,Potency,[3],inactive
same,Potency,[4],inactive
same,Potency,[5],inactive
same,Potency,[18],inactive
same,outcome,[6],inactive
same,Potency,[7],inactive
same,Potency,[8],inactive
same,Potency,[9],inactive
same,Potency,[10],23.7 µM (active)
same,Potency,[12],inactive
same,Potency,[13],inactive
same,outcome,[15],inactive
same,outcome,[16],inactive
same,outcome,[17],inactive
NS(=O)(=O)c1cc(C(=O)NN2C[C@H]3[C@H]4CCC(C4)[C@H]3C2)ccc1Cl,outcome,[1],inactive
same,outcome,[2],inactive
same,Potency,[3],inactive
same,Potency,[4],inactive
same,Potency,[19],inactive
same,Potency,[5],inactive
same,Potency,[18],inactive
same,outcome,[6],inactive
same,Potency,[7],inactive
same,Potency,[8],inactive
same,Potency,[9],inactive
same,Potency,[10],inactive
same,Potency,[11],inactive
same,Potency,[12],inactive
same,Potency,[13],inactive
same,outcome,[14],inactive
same,outcome,[15],inactive
same,outcome,[16],inactive
same,outcome,[17],inactive
NC(=O)c1cn(Cc2c(F)cccc2F)nn1,outcome,[1],inactive
same,outcome,[2],inactive
same,Potency,[3],inactive
same,Potency,[4],inactive
same,Potency,[5],inactive
same,outcome,[6],inactive
same,Potency,[7],inactive
same,Potency,[8],inactive
same,Potency,[9],inactive
same,Potency,[10],inactive
same,Potency,[12],inactive
same,Potency,[13],inactive
same,outcome,[14],inactive
same,outcome,[15],inactive
C=C(C)C(=O)OCCCCCCCC(C)C,outcome,[1],inactive
same,outcome,[2],inactive
same,Potency,[3],inactive
same,Potency,[19],inactive
same,Potency,[5],inactive
same,Potency,[18],inactive
same,outcome,[6],inactive
same,Potency,[7],inactive
same,Potency,[8],inactive
same,Potency,[9],inactive
same,Potency,[10],inactive
same,Potency,[11],inactive
same,Potency,[12],inactive
same,Potency,[13],inactive
same,outcome,[14],inactive
same,outcome,[15],inactive
same,outcome,[16],inactive
same,outcome,[17],inactive
